# Measurements from PubChem BioAssay (Tox21).
# Where “and” joins values, the source holds several entries; their conditions need not be identical. Identical values can stand only once. Inconclusive results are not listed. Entries that show only a call come without a potency. More than one record can exist for a structure, and the calls need not agree. Calls of active or inactive are those of the source. Unless noted, calls come from the whole dose curve.
# Key:
# [1] = Nuclear factor erythroid 2-related factor 2/antioxidant responsive element (Nrf2/ARE) small molecule agonists: qHTS cell viability counter screen in human keratinocytes (AID 1919968; active = well fitted curve in the direction sought with a large enough effect in the repeat runs; an effect the other way counts as inactive or inconclusive; note: nearly all actives have a fitted effect of over 55% in size; note: potency is the fitted concentration of half-maximal effect)
# Method in brief: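 Measured as CellTiter-Fluor fluorescence, this readout tracks cytotoxicity in the same wells as the ARE-luciferase screen. HaCaT reporter cells (1,500/well) received compounds after a 5 h pre-incubation and were exposed for 23 h.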
# [2] = Nuclear factor erythroid 2-related factor 2/antioxidant responsive element (Nrf2/ARE) small molecule agonists: luciferase reporter gene qHTS assay in human keratinocytes (AID 1919969); note: nearly all actives have a fitted effect of over 35% in size
# [3] = biological target: Gonadotropin-releasing hormone receptor (Homo sapiens) (UniProt P30968); test: Human gonadotropin-releasing hormone receptor (GnRHR) small molecule agonists, calcium flux assay in GnRHR-HEK293 cells (AID 1920063); note: nearly all actives have a fitted effect of over 35% in size
# Method in brief: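 Fluorescence kinetics (480 nm excitation, 540 nm emission; 3 min, 1 s steps) report calcium mobilisation in human GnRHR-HEK293 cells in agonist mode. Dye incubation: 1 h, 37 C.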
# [4] = biological target: KiSS-1 receptor (Homo sapiens) (UniProt Q969F8); test: Human kisspeptin (KISS1R) small molecule agonists, calcium flux assay in KISS1R-HEK293 cells (AID 1920064; active = well fitted curve in the direction sought with a large enough effect in the repeat runs; an effect the other way counts as inactive or inconclusive)
# Method in brief: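 Measures KISS1R agonism through calcium-sensitive dye fluorescence in stably transfected HEK293 cells, read for 3 min after pin-tool compound delivery; 15-point titrations in triplicate.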
# [5] = G protein-coupled receptor (GPCR) small molecule agonists, calcium flux assay: HEK293 wild type cell line counter screen (AID 1920065)
# Method in brief: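 Readout: fluorescence at 480 nm excitation/540 nm emission, sampled at 1 s intervals for 3 min. Cells had been cultured 18 h, then dye-loaded 1 h at 37 C before compound or ATP addition.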
# [6] = p53 small molecule agonists, cell-based qHTS assay with human liver microsomes: qHTS cell viability counter screen (AID 1963579); note: nearly all actives have a fitted effect of over 45% in size
# Method in brief: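 Seed p53RE-bla cells at 4,000 per well; incubate 5 h at 37 C; add compound, human liver microsomes and NADPH; incubate 16 h at 37 C; add CellTiter-Glo; after 30 min at room temperature, read luminescence.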
# [7] = p53 small molecule agonists, cell-based qHTS assay with rat liver microsomes: qHTS cell viability counter screen (AID 1963580); note: nearly all actives have a fitted effect of over 45% in size
# Method in brief: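 HCT-116 p53RE-bla, 4,000 cells/well, 5 h pre-incubation; cpd + rat liver microsomes 0.5 mg/mL + NADPH 0.5 mg/mL (final); 16 h, 37 C; CellTiter-Glo, 30 min RT; luminescence.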
# [8] = p53 small molecule agonists, cell-based qHTS assay: qHTS cell viability counter screen (AID 1963581); note: nearly all actives have a fitted effect of over 45% in size
# Method in brief: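 In the same plates used for the p53 bla reporter, HCT-116 cells given compounds for 16 h at 37 C received CellTiter-Glo; luminescence was recorded 30 min later at room temperature.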
# [9] = biological target: 5-hydroxytryptamine receptor 2A (Homo sapiens) (UniProt P28223); test: 5-hydroxytryptamine receptor 2A (HTR2A) small molecule antagonists, cell-based qHTS assay (AID 1963586); note: nearly all actives have a fitted effect of over 45% in size
# Method in brief: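 Antagonist-mode intracellular calcium assay: DOI (4 nM) added after 5 min compound pre-incubation at room temperature to dye-loaded HTR2A-CHO cells. Fluorescence followed for 3 min, sampled every second.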
# [10] = biological target: 5-hydroxytryptamine receptor 2A (Homo sapiens) (UniProt P28223); test: 5-hydroxytryptamine receptor 2A (HTR2A) small molecule agonists, cell-based qHTS assay (AID 1963587); note: nearly all actives have a fitted effect of over 30% in size
# Method in brief: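 Kinetic calcium-flux fluorescence (2 min, 1 sec intervals) after compound addition in agonist mode. HTR2A-CHO cells were cultured 18 h, then dye-loaded 1 h at 37 C.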
# [11] = biological target: Muscarinic acetylcholine receptor M1 (Homo sapiens) (UniProt P11229); test: Cholinergic receptor muscarinic 1 (CHRM1) small molecule antagonists, cell-based qHTS assay (AID 1963588); note: nearly all actives have a fitted effect of over 40% in size
# Method in brief: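 CHRM1-CHO calcium-flux assay, antagonist mode. Cells were seeded 18 h, dye-loaded 1 h at 37 C and given compound for 5 min at RT, then acetylcholine was added at 50nM. FDSS fluorescence was read 3 min; 15 concentrations, three runs.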
# [12] = biological target: Muscarinic acetylcholine receptor M1 (Homo sapiens) (UniProt P11229); test: Cholinergic receptor muscarinic 1 (CHRM1) small molecule agonists, cell-based qHTS assay (AID 1963589); note: nearly all actives have a fitted effect of over 35% in size
# Method in brief: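 Each compound was tested at 15 concentrations across three independent runs on dye-loaded CHO cells stably expressing human CHRM1, reading intracellular calcium fluorescence kinetically at 1 sec intervals.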
# [13] = cAMP Responsive Elements (CRE) small molecule agonists, cell-based qHTS assay (AID 1963590)
# Method in brief: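 Cell line: CRE-bla HEK 293T; medium DMEM/10% dialyzed FBS/0.1 mM NEAA/1 mM pyruvate/25 mM HEPES; 3 h compound exposure; beta-lactamase FRET readout after 2 h substrate loading at RT.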
# [14] = biological target: Beta-2 adrenergic receptor (Homo sapiens) (UniProt P07550); test: Adrenergic beta2 receptor (ADRB2) small molecule antagonists, cell-based qHTS assay (AID 1963592); note: series mostly up to about 92 µM; nearly all actives have a fitted effect of over 50% in size
# Method in brief: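 Cells (CHO, stable ADRB2 overexpression) incubated 18-20hr at 37C; compounds added from DMSO; agonist mix (1nM isoproterenol, 100uM IBMX, 25uM Ro-20-1724) added; 0.5hr RT; d2-cAMP and anti-cAMP-cryptate added; 1hr RT; 665/615 nm read.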
# [15] = biological target: D(2) dopamine receptor (Homo sapiens) (UniProt P14416); test: Dopamine D2 receptor (DRD2) small molecule agonists, cell-based qHTS assay (AID 1963594); note: nearly all actives have a fitted effect of over 35% in size
# Method in brief: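 cAMP accumulation in DRD2-HEK293 cells measured by HTRF after 1 h detection; compounds added 10 min before NKH477 (200nM […]) forskolin-analogue stimulation, 30 min at room temperature, with Ro20-1724 present at 0.1 mM final.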
# [16] = biological target: D(2) dopamine receptor (Homo sapiens) (UniProt P14416); test: Dopamine D2 receptor (DRD2) small molecule antagonists, cell-based qHTS assay (AID 1963595; active = well fitted inhibition curve with a large enough effect in the signal ratio in the repeat runs, with a control signal flat; the % refers to the signal ratio)
# Method in brief: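 DRD2-HEK293; 0.1 mM Ro20-1724; cpd 10 min RT; NKH477 200 nM + quinpirole 12 nM, 30 min RT; HTRF cAMP (cAMP-d2/anti-cAMP cryptate), 665/620 nm ratio after 1 h.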
# [17] = cAMP Responsive Elements (CRE) small molecule antagonists, cell-based qHTS assay (AID 1963591; active = well fitted inhibition curve with a large enough effect in the signal ratio in the repeat runs, not every such curve was filed as active; the % refers to the signal ratio)
# Method in brief: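 Inhibition of NKH477-driven (0.25 uM final) CRE-beta-lactamase signal in HEK293T cells, 3 h compound exposure at 37 °C, detected by FRET substrate fluorescence.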
# [18] = biological target: Beta-2 adrenergic receptor (Homo sapiens) (UniProt P07550); test: Adrenergic beta2 receptor (ADRB2) small molecule agonists, cell-based qHTS assay (AID 1963593);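 note: CHO cells stably overexpressing human ADRB2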
# Method in brief: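 CHO cells stably over-expressing ADRB2 were plated overnight at 37C, then dosed with compounds plus a stimulation mix containing 100uM IBMX and 25uM Ro-20-1724 for 0.5hr at room temperature. cAMP was measured by HTRF competition, 1hr.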
# Chain of KiSS-1 receptor (Homo sapiens) (Q969F8 whole entry, looked up): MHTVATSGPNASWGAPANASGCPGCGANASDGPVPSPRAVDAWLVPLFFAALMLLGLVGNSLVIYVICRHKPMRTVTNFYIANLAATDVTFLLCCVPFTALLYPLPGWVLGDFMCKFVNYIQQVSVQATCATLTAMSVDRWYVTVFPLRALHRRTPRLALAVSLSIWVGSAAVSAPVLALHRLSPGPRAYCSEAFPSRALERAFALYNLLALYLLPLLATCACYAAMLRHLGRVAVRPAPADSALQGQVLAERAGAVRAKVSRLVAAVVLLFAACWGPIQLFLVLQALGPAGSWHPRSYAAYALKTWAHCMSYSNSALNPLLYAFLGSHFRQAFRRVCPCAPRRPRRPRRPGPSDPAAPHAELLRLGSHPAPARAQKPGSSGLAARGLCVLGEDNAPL
# Chain of 5-hydroxytryptamine receptor 2A (Homo sapiens) (P28223 whole entry, looked up): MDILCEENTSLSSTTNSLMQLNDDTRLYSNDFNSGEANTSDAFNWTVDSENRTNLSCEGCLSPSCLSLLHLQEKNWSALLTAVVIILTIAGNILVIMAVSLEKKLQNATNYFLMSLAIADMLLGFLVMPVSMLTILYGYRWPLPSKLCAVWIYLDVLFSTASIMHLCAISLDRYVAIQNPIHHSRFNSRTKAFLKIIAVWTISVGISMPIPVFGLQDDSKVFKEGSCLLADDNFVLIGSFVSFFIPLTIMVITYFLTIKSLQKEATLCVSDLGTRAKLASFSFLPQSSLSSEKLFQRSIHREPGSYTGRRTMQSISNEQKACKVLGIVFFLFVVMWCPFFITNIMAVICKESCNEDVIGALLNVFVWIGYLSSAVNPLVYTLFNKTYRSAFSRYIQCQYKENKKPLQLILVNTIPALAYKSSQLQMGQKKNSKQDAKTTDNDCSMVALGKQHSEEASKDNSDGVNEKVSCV
# Chain of Gonadotropin-releasing hormone receptor (Homo sapiens) (P30968 whole entry, looked up): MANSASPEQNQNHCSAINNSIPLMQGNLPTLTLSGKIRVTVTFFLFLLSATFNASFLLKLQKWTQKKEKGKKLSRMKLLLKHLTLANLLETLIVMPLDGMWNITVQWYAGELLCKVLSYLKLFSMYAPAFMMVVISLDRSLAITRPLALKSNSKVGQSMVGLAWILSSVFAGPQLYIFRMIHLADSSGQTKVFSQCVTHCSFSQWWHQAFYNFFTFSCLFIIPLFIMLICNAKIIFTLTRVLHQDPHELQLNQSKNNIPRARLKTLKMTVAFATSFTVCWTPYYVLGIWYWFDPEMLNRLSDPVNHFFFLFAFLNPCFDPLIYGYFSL
# Chain of Muscarinic acetylcholine receptor M1 (Homo sapiens) (P11229 whole entry, looked up): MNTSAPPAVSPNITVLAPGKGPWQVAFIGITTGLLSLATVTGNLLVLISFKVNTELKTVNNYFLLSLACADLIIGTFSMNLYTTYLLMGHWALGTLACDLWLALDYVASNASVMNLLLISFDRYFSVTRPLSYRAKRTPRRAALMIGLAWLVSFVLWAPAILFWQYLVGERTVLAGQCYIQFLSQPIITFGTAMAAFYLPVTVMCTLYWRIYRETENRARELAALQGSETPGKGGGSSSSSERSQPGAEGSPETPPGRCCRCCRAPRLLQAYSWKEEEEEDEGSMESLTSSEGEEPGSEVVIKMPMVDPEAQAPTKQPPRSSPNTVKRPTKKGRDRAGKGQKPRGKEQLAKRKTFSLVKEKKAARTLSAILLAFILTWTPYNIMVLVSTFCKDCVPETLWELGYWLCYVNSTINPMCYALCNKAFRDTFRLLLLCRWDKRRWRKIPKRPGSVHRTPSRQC
# Chain of Beta-2 adrenergic receptor (Homo sapiens) (P07550 whole entry, looked up): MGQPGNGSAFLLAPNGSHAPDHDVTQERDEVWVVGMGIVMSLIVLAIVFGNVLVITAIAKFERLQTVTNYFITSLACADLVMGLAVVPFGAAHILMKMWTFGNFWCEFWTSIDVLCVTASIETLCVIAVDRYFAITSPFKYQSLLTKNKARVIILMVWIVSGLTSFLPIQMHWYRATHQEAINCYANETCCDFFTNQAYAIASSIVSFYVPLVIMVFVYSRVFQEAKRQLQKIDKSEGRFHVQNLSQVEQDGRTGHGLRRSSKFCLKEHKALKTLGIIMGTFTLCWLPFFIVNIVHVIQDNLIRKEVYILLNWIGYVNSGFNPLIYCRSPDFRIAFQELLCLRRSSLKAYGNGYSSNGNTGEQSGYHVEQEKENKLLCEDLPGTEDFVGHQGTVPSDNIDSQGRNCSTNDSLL
# Chain of D(2) dopamine receptor (Homo sapiens) (P14416 whole entry, looked up): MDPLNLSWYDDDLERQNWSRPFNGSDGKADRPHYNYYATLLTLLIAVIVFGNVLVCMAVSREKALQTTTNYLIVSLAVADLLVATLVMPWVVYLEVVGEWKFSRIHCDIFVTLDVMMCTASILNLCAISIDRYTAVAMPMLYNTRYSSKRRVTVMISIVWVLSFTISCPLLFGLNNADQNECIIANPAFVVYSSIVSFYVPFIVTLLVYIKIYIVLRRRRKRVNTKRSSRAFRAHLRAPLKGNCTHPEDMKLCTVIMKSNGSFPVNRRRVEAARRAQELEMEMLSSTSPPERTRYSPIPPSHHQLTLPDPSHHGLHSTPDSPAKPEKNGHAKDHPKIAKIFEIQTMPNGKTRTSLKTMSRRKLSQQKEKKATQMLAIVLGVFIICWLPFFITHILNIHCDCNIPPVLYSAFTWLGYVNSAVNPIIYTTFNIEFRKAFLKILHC
SMILES,Potency [1],Potency [2],Potency [3],Potency [4],Potency [5],Potency [6],Potency [7],Potency [8],Potency [9],Potency [10],Potency [11],Potency [12],Potency [13],Potency [14],Potency [15],Potency [16],Potency [17],Potency [18]
CC1CCC(C(C)C)C(O)C1 (stereo not given),inactive,inactive,inactive,inactive,inactive,inactive,inactive,inactive,inactive,inactive,inactive,inactive,inactive,inactive,inactive,inactive,,
Nc1c(S(=O)(=O)O)cc(Br)c2c1C(=O)c1ccccc1C2=O,inactive and 30.6 µM (active),inactive,inactive,inactive,inactive,inactive,inactive,inactive,inactive,inactive,inactive,inactive,inactive,inactive,inactive,,inactive,
C=CC(C)(O)CCC=C(C)C (stereo not given),inactive,inactive,inactive,inactive,inactive,inactive,inactive,inactive,inactive,inactive,inactive,inactive,inactive,inactive,inactive,inactive,inactive,
CC(=O)OC1CC(C)OC(C)O1 (stereo not given),inactive,inactive,inactive,inactive,inactive,inactive,inactive,inactive,inactive,inactive,inactive,inactive,inactive,inactive,,inactive,inactive,inactive
Nc1ccc2cc3ccccc3cc2c1,inactive,inactive,inactive,inactive,inactive,inactive,inactive,inactive,inactive,,inactive,inactive,,,inactive,inactive,,inactive
Cc1cccc(C)c1[N+](=O)[O-],inactive,inactive,inactive,inactive,inactive,inactive,inactive,inactive,inactive,inactive,inactive,inactive,inactive,,inactive,inactive,inactive,inactive
CC(C)(C)c1cc(Cc2cc(C(C)(C)C)c(O)c(C(C)(C)C)c2)cc(C(C)(C)C)c1O,inactive,inactive,inactive,inactive,inactive,inactive,inactive,inactive,inactive,,inactive,,inactive,inactive,inactive,inactive,inactive,inactive
O=[N+]([O-])c1ccc2nc[nH]c2c1,inactive,inactive,inactive,inactive,inactive,inactive,inactive,inactive,inactive,inactive,inactive,,inactive,inactive,inactive,inactive,inactive,inactive
